Screens from PubChem BioAssay.
UBC9 SUMO inh: blocks human SUMOylation mediated by UBC9 | P63279 | HTRF SUMOylation assay, SAE1/SAE2 + UBC9, in vitro | inhibition, % at 35 µM | hit rate 0.36% among 290,000 | AID 2006; in the data active = inhibition above about 50%, passing the limit was not always enough
Target sequence (P63279 whole entry, looked up): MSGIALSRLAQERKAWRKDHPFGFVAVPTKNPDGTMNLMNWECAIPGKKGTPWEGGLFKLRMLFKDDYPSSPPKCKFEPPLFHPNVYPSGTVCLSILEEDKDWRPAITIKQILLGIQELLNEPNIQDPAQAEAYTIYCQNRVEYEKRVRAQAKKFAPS
Redox H2O2 prof: compounds producing H2O2 with reducing agent – biochemical, NIH compound library profiling, artefact control for MLSCN library redox annotation, primary screen. hit rate 0.03% among 200,000. activation, % at 10 µM. AID 878. DTT-dependent redox cycling H2O2, phenol red/HRP absorbance; 100% = 100 µM peroxide control, 0% = buffer;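 active = activation of at least 50% relative to the plate's high and low controls in the primary single-dose screen; inactive = activation below 50%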;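 also: compound incubated with DTT at 0.8 mM final as the reducing agent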
p97 inhibitor: human p97 ATPase inhibition | P55072 | recombinant p97 ATPase, Kinase-Glo ATP luminescence, 3 h | inhibition, % at 8 µM | hit rate 0.42% among 220,000; in the data active = inhibition above about 15%;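 also: 0% = DMSO vehicle and 100% = wells lacking enzyme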
PKD1 kinase inh: blocks activity of human protein kinase D1. Q15139. PKD1 kinase fluorescence polarization assay. inhibition, % (test concentration not listed). hit rate 0.056% among 200,000. AID 797; in the data active = inhibition above about 50%
FAS-TE inh: blocks the thioesterase domain of human fatty acid synthase | P49327 | recombinant FAS-TE, OMFH fluorogenic substrate, fluorescence endpoint | inhibition, % at 15 µM | hit rate 0.67% among 360,000;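 active = compounds whose normalised, plate-corrected inhibition of enzyme fluorescence in the single-dose primary screen is 50% or more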;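 also: 0% = DMSO with enzyme and 100% = substrate without enzyme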
Furin inhibitor: human furin inhibition; P09958; purified furin, fluorogenic substrate cleavage; inhibition, % at 20 µM or 30 µM; hit rate 0.061% among 220,000; AID 463115; in the data active = inhibition above about 25%
FAS-TE conf: confirmation of human fatty acid synthase thioesterase inhibitors; shares compounds with FAS-TE inh; recombinant FAS-TE, OMFH fluorogenic substrate, fluorescence; inhibition, % at 15 µM; hit rate 45% among 2,300; AID 624325;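 active = compounds inhibiting the enzyme by at least 50% at 15 µM in any one of the replicates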;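 also: 0% = enzyme with DMSO only and 100% = wells lacking enzyme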
* hit, by the source's call; / = no result given. A selection: hits, their analogues and other compounds. The true share with any hit is near 1.2%.

SMILES	UBC9 SUMO inh	Redox H2O2 prof	p97 inhibitor	PKD1 kinase inh	FAS-TE inh	Furin inhibitor	FAS-TE conf
COc1cc(/C=C2\SC(=Nc3ccc(O)cc3)NC2=O)cc(OC)c1OC	25	/	4	/	/	-8	/
CCOC(=O)c1cc2c(=O)n3ccccc3nc2n(Cc2ccco2)c1=NC(=O)c1ccc(OC)cc1	28	-1	3	4	64*	-37	47*
Nc1cnc(Br)cc1Br	3	0	-1	-6	-8	-2	/
CCN1C(=O)[C@H]2[C@@H](c3ccc(-c4ccc(OC)cc4)c(OC)c3)N[C@@](Cc3ccccc3)(C(=O)OC)[C@H]2C1=O	/	/	/	/	52*	/	23
O=C(O)c1ccc(C2NCC(c3ccccc3Cl)c3c2[nH]c2ccccc32)cc1 (configuration not stated)	7	-1	2	-4	1	-9	/
O=C1c2ccc(Cl)cc2S(=O)(=O)c2cccc(C(=O)N3CCN(c4ccc(Cl)cn4)CC3)c21	/	/	/	/	59*	/	5
CC(=O)Nc1ccc(NC2=Nc3ccccc3N3C2=Nc2c(c(C)nn2-c2ccccc2)C3c2ccccc2)cc1 (configuration not stated)	11	4	-6	-6	46	3	/
Cc1ccccc1-c1nc2sc(C)c(C)c2c(=O)o1	-10	/	/	/	53*	/	39
COc1cc(C2c3c([nH]c(=O)[nH]c3=O)Nc3ccc4ccccc4c32)ccc1O (configuration not stated)	10	0	8	-2	-5	-22	/
COc1ccc(NC(=O)/C(Cl)=C(/Cl)S(=O)Cc2ccc(Cl)cc2)cn1 (configuration not stated)	15	10	20*	-4	62*	-14	68*
Cc1ccc(S(=O)(=O)Nc2cccc3c2O[C@H](CN(C)Cc2ccc(-c4ccccc4)cc2)[C@@H](C)CN([C@H](C)CO)C3=O)cc1	/	/	/	/	47	/	/
CC(C)CCSc1nc(N)c(C#N)cc1C#N	2	1	-5	-2	65*	-15	9
CC(C)(C)NC(=O)NC(=O)COC(=O)C1CCN(S(=O)(=O)c2cccs2)CC1	/	/	/	/	53*	/	46*
CCOc1ccccc1OCCCC(=O)NNC(=O)c1ccc(F)cc1	/	/	/	/	-4	/	/
COCCCNC(=O)C[C@H]1C[C@H](C(=O)N2CCOCC2)[C@@]2(CCC3CCCC3)c3[nH]c4ccc(Cl)cc4c3CCN2C1=O	/	/	/	/	86*	/	34
CC(C)(C)NC(=O)/C(=C\C=C\c1ccccc1)NC(=O)c1ccc([N+](=O)[O-])cc1	-11	0	3	0	78*	-17	89*
COC(=O)[C@]1(CC(C)C)N[C@H](c2ccc(-c3ccc4c(c3)OCO4)cc2)[C@@H]2C(=O)N(C)C(=O)[C@@H]21	/	/	/	/	31	/	/
C/C(=N\NC(=O)c1nnn(-c2nonc2N)c1CSc1ccc(C)cc1)c1cccnc1	/	/	/	/	-1	/	/
O=[N+]([O-])c1cccc(OCCN2CCC(Cc3ccccc3)CC2)c1	-10	/	/	/	63*	/	67*
Cc1cccc(N2C(=O)N3[C@H](c4ccc(F)cc4)[C@@H]4C(=O)N(C5CCCCC5)C(=O)[C@@H]4[C@]3(Cc3ccc(Cl)cc3)C2=O)c1	2	/	/	/	93*	/	21
COc1ccc(CN2CC(=O)N3[C@H]4c5ccc(OC)cc5OC[C@@H]4[C@H](c4ccccc4)[C@]3(C)C2=O)cc1	/	/	/	/	66*	/	18
O=C1CNC(=O)c2cc(Cl)ccc2N1	/	/	/	/	-11	/	/
Cc1ccc(S(=O)(=O)/N=C2\C=C(NS(=O)(=O)c3ccccc3)C(=O)c3ccccc32)c(C)c1	/	/	/	/	16	/	/
COc1ccc(-n2c(C)nnc2SCC(=O)N2CCOCC2)cc1	8	/	/	/	-1	/	/
COc1cc2ccccc2nn1	23	/	-2	/	-4	-27	/
COc1ccc2oc(C(=O)OCC(=O)NCc3ccccc3OC)c(C)c2c1	/	/	/	/	-1	/	/
